“And” between values parts separate entries of the source, which are not always exact repeats. Equal values may be shown once. About 480 (0.16%) of roughly 300,000 compounds were called active.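 The calls were made as follows: active = inhibition over 29.93%, a cutoff 3 SD above the screen mean, later confirmed by dose response; inconclusive = inhibition over 29.93% but no dose response follow-up; inactive = inhibition at most 29.93% or unconfirmed.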 A selection follows. Potency and affinity values are given separately.
Assay: PhoP-dependent GFP reporter repression – Salmonella Typhimurium, primary screen (AID 1863);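 also: 0% = low Mg2+ inducing control and 100% = high Mg2+ repressing control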
Conditions: S. Typhimurium PhoP-regulated promoter GFP reporter, 4 h; at 50 µM; active compounds read high

inhibition, inactive:
Cc1ncc(CSCC(=O)Nc2cc(C(F)(F)F)ccc2Cl)c(CO)c1O 3.52%
C=C1CCC(OC(C)=O)C2(C)CCC3C(C)C(=O)OC3C12O (stereo unspecified) 5.69%
CC[N+](C)(C)CCN(Cc1ccc(Cl)cc1)c1ccccn1 1.17%
COc1ccc(CN(CCN(C)C)c2ccccn2)cc1 5.26% and 0.005%
Cc1cccc(CCNC(=O)CN(C)S(=O)(=O)c2ccc3c(c2)c(=O)n(C)c(=O)n3C)c1 10.3%
Cc1ccc(N2C(=O)N(Cc3ccccc3C)c3ccccc3S2(=O)=O)cc1 3.76%
O=C(N/N=C/c1ccc(O)c2ncccc12)c1cccc(Br)c1 -1.53%
Cc1ccc(N=Nc2ccc(O)c3ncccc23)cc1 0.67%
Oc1ccc(F)c2cccnc12 -2.12%
Cc1ccccc1N=Nc1ccc(O)c2ncccc12 -2.25%
CN(c1ccc(C(=O)Nc2ccccc2C(=O)N2CCCC2)cc1)S(C)(=O)=O 1.89%
CCn1c(C(=O)O)c(CC(=O)Nc2ccccc2OC)c2ccccc21 -3.77%
CCC/C=C1/CCCOC(C(=O)NCc2ccccn2)(C(F)(F)F)C1 (stereo unspecified) 4.57%
COC(=O)c1ccccc1NC(=O)Nc1ncccc1C 8.31%
C=CCn1c(-c2sc3nc(C)cc(C)c3c2N)n[nH]c1=S 1.92%
CN(Cc1ccccc1)S(=O)(=O)c1ccc(Cl)c(C(=O)NCCc2ccccn2)c1 -2.89%
Cc1ccc(S(=O)(=O)NC(=O)NCc2ccc(F)cc2)cc1 -2.51%
COc1ccc(-c2nnc(SCC(=O)NC(=O)NCc3ccccc3)o2)cc1 2.48%
CCCc1cc(=O)oc2cc(C)cc(OCC(=O)NCCCN3CCCC3=O)c12 -4.85%
Cn1nnnc1SCc1nc2ccccc2s1 -6.44%
COc1c(C(=O)Nc2ccc(CN3CCOCC3)cc2)cc2ccccc2c1Br 2.69%
C=CC1=C(C(=O)O)N2C(=O)C(NC(=O)Cc3ccccc3)C2SC1 (stereo unspecified) -2.7%
CN(C)CCn1nnnc1SCC1=C(C(=O)O)N2C(=O)[C@@H](NC(=O)Cc3csc(N)n3)[C@H]2SC1 2.16%
CC1=C(C(=O)O)N2C(=O)C(NC(=O)c3ccn(C)n3)C2SC1 (stereo unspecified) 5.21%
C[C@H]1[C@H](NC(=O)C(=NOC(C)(C)C(=O)O)c2csc(N)n2)C(=O)N1S(=O)(=O)O -6.02%
COC(c1ccccc1)(c1ccccc1)C(Oc1nccc(C)n1)C(=O)O (stereo unspecified) -3.3%

From PubChem BioAssay AID1863 (Southern Research Specialized Biocontainment Screening …, 2009)
